Source: PubChem BioAssay AID1159580 (chemical genetic matrix, 2015)
Values joined by “and” are separate entries in the source; they are usually repeats but may differ in a detail not shown here. Equal entries are not always repeated. The campaign covered roughly 5,500 compounds. About 2,000 (36%) were called active. Roughly 18% stayed inconclusive and do not appear here. No stated cut-off is given here; in the data, active means normalized growth mostly below about 0.91 (no sharp cut-off); inconclusive means no clear call, values can overlap the other calls; inactive means mostly above about 0.92. The list shows a part of the results.

Experiment: chemical genetic growth profiling, strain panel (AID 1159580);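 further: tested at 20 µM; growth read once vehicle control cultures reached saturation at 30 °C; 1 = growth at the plate median or of vehicle wells; lower values mean less growth of the strain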
Settings: S. cerevisiae deletion strains, growth OD

Measured: normalized growth

CCC(N)C(O)c1ccc(O)c(O)c1 (configuration not stated)
inactive: locus YAL013W, strain DEP1, hits give low values 1.02 | locus YAL021C, strain ccr4, hits give low values 1 | locus YAL026C, strain drs2, hits give low values 0.987 | locus YAL030W, strain snc1, hits give low values 0.986 | locus YBL061C, strain skt5, hits give low values 0.99 | locus YBR009C, strain hhf1, hits give low values 0.986 | locus YBR021W, strain FUR4, hits give low values 0.995 | locus YBR023C, strain chs3, hits give low values 0.994 | locus YBR171W, strain sec66, hits give low values 0.976 | locus YBR229C, strain ROT2, hits give low values 1.02 | locus YBR231C, strain swc5, hits give low values 0.984 | locus YBR279W, strain paf1, hits give low values 0.991 | locus YCL011C, strain gbp2, hits give low values 0.996 | locus YCL016C, strain dcc1, hits give low values 0.998 | locus YCL029C, strain bik1, hits give low values 0.992 | locus YCL061C, strain MRC1, hits give low values 0.991 | locus YCL069W, strain vba3, hits give low values 1 | locus YCR088W, strain abp1, hits give low values 0.997 | locus YDL005C, strain med2, hits give low values 0.993 | locus YDL035C, strain GPR1, hits give low values 1.02 | locus YDL040C, strain nat1, hits give low values 0.99 | locus YDL074C, strain BRE1, hits give low values 1 | locus YDL101C, strain DUN1, hits give low values 1.01 | locus YDL134C, strain PPH21, hits give low values 1 | locus YDL185W, strain tfp1, hits give low values 0.968 | locus YDL192W, strain arf1, hits give low values 0.998 | locus YDR001C, strain nth1, hits give low values 0.99 | locus YDR069C, strain doa4, hits give low values 0.981 | locus YDR101C, strain arx1, hits give low values 0.995 | locus YDR137W, strain rgp1, hits give low values 1.02 | locus YDR150W, strain NUM1, hits give low values 1.02 | locus YDR159W, strain sac3, hits give low values 0.965 | locus YDR162C, strain NBP2, hits give low values 1.02 | locus YDR195W, strain ref2 0.931 | locus YDR297W, strain sur2, hits give low values 0.991 | locus YDR318W, strain mcm21, hits give low values 0.977 | locus YDR334W, strain swr1, hits give low values 0.994 | locus YDR335W, strain msn5, hits give low values 0.993 | locus YDR388W, hits give low values 0.993 | locus YDR392W, strain spt3, hits give low values 0.934 | locus YDR502C, strain sam2, hits give low values 0.998 | locus YEL003W, strain gim4, hits give low values 0.997 | locus YEL037C, strain rad23, hits give low values 1.02 | locus YEL061C, strain CIN8 (second series), hits give low values 0.988 | locus YEL061C, strain CIN8, hits give low values 1.01 | locus YER015W, strain faa2, hits give low values 0.984 | locus YER016W, strain bim1, hits give low values 0.989 | locus YER110C, hits give low values 0.985 | locus YER111C, strain swi4, hits give low values 0.989 | locus YER155C, strain BEM2 (second series), hits give low values 0.979 | locus YER155C, strain BEM2, hits give low values 1.01 | locus YER167W, strain BCK2, hits give low values 1.03 | locus YFR010W, strain ubp6, hits give low values 0.983 | locus YGL078C, strain dbp3, hits give low values 1 | locus YGL086W, strain mad1, hits give low values 0.988 | locus YGL167C, strain pmr1, hits give low values 0.985 | locus YGL173C, strain kem1, hits give low values 0.998 | locus YGL227W, strain vid30, hits give low values 0.983 | locus YGL240W, strain doc1, hits give low values 0.96 | locus YGL248W, strain PDE1, hits give low values 1.01 | locus YGL253W, strain hxk2, hits give low values 1.01 | locus YGR078C, strain PAC10, hits give low values 0.991 | locus YGR135W, strain pre9, hits give low values 0.993 | locus YGR229C, strain SMI1, hits give low values 1.02 | locus YGR252W, strain gcn5, hits give low values 1.04 | locus YHR013C, strain ard1, hits give low values 0.989 | locus YHR027C, strain rpn1, hits give low values 0.985 | locus YHR030C, strain SLT2, hits give low values 1.01 | locus YHR079C, strain IRE1 (second series), hits give low values 0.986 | locus YHR079C, strain IRE1, hits give low values 1.02 | locus YHR094C, strain hxt1, hits give low values 0.988 | locus YHR129C, strain ARP1, hits give low values 1.01 | locus YHR142W, strain chs7, hits give low values 1.01 | locus YHR200W, strain rpn10, hits give low values 0.994 | locus YIL066C, strain RNR3, hits give low values 1.01 | locus YIL073C, strain SPO22, hits give low values 1.03 | locus YIL125W, strain kgd1, hits give low values 0.995 | locus YIR030C, strain dcg1, hits give low values 0.987 | locus YJL092W, strain hpr5, hits give low values 0.99 | locus YJL095W, strain BCK1 (second series), hits give low values 0.991 | locus YJL095W, strain BCK1, hits give low values 1 and 1.01 | locus YJL115W, strain asf1, hits give low values 0.992 | locus YJL129C, strain trk1, hits give low values 0.993 | locus YJL134W, strain LCB3, hits give low values 1.01 | locus YJL154C, strain vps35, hits give low values 0.993 | locus YJL164C, strain tpk1, hits give low values 0.994 | locus YJL166W, strain qcr8, hits give low values 0.988 | locus YJL168C, strain set2, hits give low values 0.99 | locus YJL187C, strain SWE1 (second series), hits give low values 0.996 | locus YJL187C, strain SWE1, hits give low values 0.983 | locus YJR043C, strain POL32, hits give low values 0.975 | locus YJR066W, strain TOR1, hits give low values 0.983
